Assay [1] in a line: reducers of endogenous Her2 protein level, primary screen, SKBR3 breast tumor cells, AlphaScreen, ATP viability (AID 461;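 active = Her2 level under about 52% in both replicate screens, with viability over 70% of control, limit read from the data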;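 as to Her2 level: lower value means less Her2 protein in the cells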;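 as to viability: percent of carrier control wells set as 100% viability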). As to conditions: 18-24 h, measured here: SKBR3 viability, ATP luminescence, at 10 µM. In general terms: In Alpha technology, singlet oxygen from a donor bead excites a nearby acceptor bead.
Assay [2] deals with Receptor tyrosine-protein kinase erbB-2 (Homo sapiens) (UniProt P04626). Described as above. As to conditions: 18-24 h, at 10 µM, stronger effect = lower value.
Chain of Receptor tyrosine-protein kinase erbB-2 (Homo sapiens) (P04626 whole entry, looked up): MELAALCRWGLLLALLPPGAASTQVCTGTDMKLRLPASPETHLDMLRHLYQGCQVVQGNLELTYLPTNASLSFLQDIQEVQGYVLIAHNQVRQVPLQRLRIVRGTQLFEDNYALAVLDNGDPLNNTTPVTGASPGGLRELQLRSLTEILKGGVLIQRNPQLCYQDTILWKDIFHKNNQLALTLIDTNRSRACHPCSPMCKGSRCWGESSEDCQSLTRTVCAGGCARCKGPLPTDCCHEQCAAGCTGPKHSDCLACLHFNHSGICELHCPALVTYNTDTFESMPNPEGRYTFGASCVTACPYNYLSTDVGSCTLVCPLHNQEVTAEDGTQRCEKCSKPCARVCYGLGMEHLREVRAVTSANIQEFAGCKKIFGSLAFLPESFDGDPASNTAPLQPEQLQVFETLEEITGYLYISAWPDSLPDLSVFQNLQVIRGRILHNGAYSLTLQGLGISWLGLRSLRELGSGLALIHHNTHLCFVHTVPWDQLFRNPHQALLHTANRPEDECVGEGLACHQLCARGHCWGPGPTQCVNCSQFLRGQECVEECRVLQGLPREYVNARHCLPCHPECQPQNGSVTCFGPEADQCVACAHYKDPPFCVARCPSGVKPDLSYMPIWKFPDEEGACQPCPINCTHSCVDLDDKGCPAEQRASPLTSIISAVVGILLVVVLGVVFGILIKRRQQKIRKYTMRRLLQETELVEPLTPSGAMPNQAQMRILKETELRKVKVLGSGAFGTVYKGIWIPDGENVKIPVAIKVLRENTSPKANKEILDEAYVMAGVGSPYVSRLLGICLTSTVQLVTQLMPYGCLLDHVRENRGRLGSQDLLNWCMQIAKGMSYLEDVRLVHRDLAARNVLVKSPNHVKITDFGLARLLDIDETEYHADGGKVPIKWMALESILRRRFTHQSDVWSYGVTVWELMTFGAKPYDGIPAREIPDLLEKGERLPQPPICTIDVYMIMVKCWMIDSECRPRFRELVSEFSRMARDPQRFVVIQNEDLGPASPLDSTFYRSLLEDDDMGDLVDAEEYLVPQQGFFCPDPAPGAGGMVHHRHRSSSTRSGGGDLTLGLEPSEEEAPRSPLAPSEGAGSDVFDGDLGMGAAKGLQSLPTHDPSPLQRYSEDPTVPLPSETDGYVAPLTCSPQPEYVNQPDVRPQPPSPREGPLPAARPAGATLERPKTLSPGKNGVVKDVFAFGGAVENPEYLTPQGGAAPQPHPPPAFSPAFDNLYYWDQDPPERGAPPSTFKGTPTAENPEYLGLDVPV
Assay [3] in a line: SK-BR-3 cell growth inhibitors, pilot screen, 24 h, human (AID 572;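 active = viability at or below 10% of carrier control in both of two separate runs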;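 also: compound exposure lasted between 18 and 24 h rather than exactly 24 h; 100% = carrier-treated control wells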). As to conditions: SK-BR-3 viability, CellTiter-Glo luminescence, at 10 µM, stronger effect = lower value. On the technique in general: In ATP-based viability assays light output follows the ATP content of the culture.
A short description of assay [4]: HUVEC growth inhibition – cell-based, human, primary screen (AID 575;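 active = viability at or below 30% in both replicate assays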;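 also: 100% = median of untreated cell wells with 0.1% DMSO on each plate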). The settings on record: HUVEC proliferation, CellTiter-Glo luminescence, 72 h; at 10 µM; stronger effect = lower value.
Assay [5] is described as follows: growth inhibitors of H69AR lung tumor, primary screen, human, duplicate replicates (AID 580;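 active = viability at or under a set limit in both replicates, limit being median viability minus 3 SD, cut at about 48% in these data, passing the limit was not always enough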;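 also: 100% = mean luminescence of untreated wells and 0% = no signal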). The settings on record: H69AR lung tumor cells viability, ATP luminescence, 72 h; at 10 µM; stronger effect = lower value.
Assay [6] in a line: reversal of MRP1-mediated doxorubicin resistance, pilot screen, H69AR cells, doxorubicin co-treatment (AID 601;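 active = viability loss from added drug above about 55%, and viability with drug at most 40%, in both replicates, limit read from the data, passing the limit was not always enough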). As to conditions: CellTiter-Glo, 72 h, at 10 µM; for differential viability (reversal): stronger effect = higher value.
Assay [7] in a line: 384-well plate pilot, post-Golgi transport modulator project, inhibition of yeast transport mutant growth (AID 636; in the data active = inhibition above about 31%). As to conditions: absorbance 615 nm, about 18 h, stronger effect = higher value.
A short description of assay [8]: growth suppression of yeast trafficking mutant, preliminary HTS, modulators of trafficking downstream of Golgi apparatus project, 1536-format plate, OD 615 nm (AID 637; in the data active = inhibition above about 30%). The settings on record: yeast transport mutant growth, absorbance 615 nm, 18 h; stronger effect = higher value.
A short description of assay [9]: OD615 S. cerevisiae growth inhibition, permissive medium, pilot counter-assay, permissive growth control for S. cerevisiae lifespan shortening project (AID 705;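 active = growth inhibition above 25% in both replicates, a cutoff set 3 SD above the mean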). The settings on record: OD615, 24 h, at 10 µM, stronger effect = higher value.
Assay [10] can be described thus: Restrictive medium S. cerevisiae growth inhibition, OD615, pilot screen of yeast lifespan reduction project, restrictive growth control (AID 706;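 active = growth inhibition above a set limit, 3 SD over mean compound inhibition, in both replicates, cut at about 43% in these data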;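 also: modified DeaD lifespan yeast strain shifted to restrictive glucose medium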). The settings on record: OD615, 48 h, at 10 µM, stronger effect = higher value.
Assay [11] is described as follows: viability gain of MRP-1-high H69AR cells under doxorubicin, pilot screen, MRP-1 activator project, CellTiter-Glo, duplicate (AID 807;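 active = viability increase at or above a cutoff of the median across tested compounds plus 3 SD, cut at about 8.5% in these data, passing the limit was not always enough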;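 also: compound pretreatment 18-22 h then 72 h combined with doxorubicin; 0% = doxorubicin alone and 100% = vehicle without doxorubicin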). The settings on record: H69AR viability with doxorubicin, CellTiter-Glo luminescence; at 10 µM; stronger effect = higher value.
Assay [12] can be described thus: growth suppression of beta-catenin knockout HCT116, pilot screen, human colon tumor cells (AID 823;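 active = cell viability at or below a set limit in both duplicate runs, the limit being the all-compound median minus 4 SD, cut at about 23% in these data, passing the limit was not always enough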;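 also: 0% = wells killed by 20 µM Hyamine and 100% = untreated DMSO cell wells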). The settings on record: CellTiter-Glo, 60 h, at 10 µM, stronger effect = lower value.
Assay [13] in a line: growth suppression of PTEN-deleted HCT116, pilot screen, cell-based, HCT116 clonal line, CellTiter-Glo (AID 824;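 active = viability at or below 27.92% in each of two runs, the all-compound median minus 4 SD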;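 also: 0% = 20 µM Hyamine control and 100% = vehicle cell control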). As to conditions: 60 h, at 10 µM, stronger effect = lower value.
Assay [14] can be described thus: inhibitors of the yeast RAM network, pilot screen, dse1pr::URA3 reporter, 5-FOA selection (AID 869).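 Also: 0% = DMSO wells with no growth and 100% = 10 µM 1-NA-PP1 with full growth; RAM network block rescues cells from 5-FOA so hits raise OD615 growth.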 As to conditions: S. cerevisiae dse1pr::URA3 5-FOA growth, OD615, 2 d; at 10 µM; stronger effect = higher value; strain carries analog-sensitive mutant Cbk1 kinase.
Assay [15] is described as follows: RAM signaling pathway blockade in yeast – S. cerevisiae, Pdr1DBD-CYC8 efflux-inhibited sensitized strain, primary screen (AID 1298;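 active = RAM network inhibition above 8.4% in each of two replicates, 3 SD over the compound average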;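 also: 0% = DMSO untreated cells without growth and 100% = 10 µM 1-NA-PP1 full growth; higher means more yeast growth rescued from 5-FOA killing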). The settings on record: S. cerevisiae cbk1-as DSE1-URA3 strain, 5-FOA growth OD615, 2 d; at 50 µM; stronger effect = higher value.
[16] abbreviates: H69AR cells + 2 uM doxorubicin, measured here: viability with 2 uM doxorubicin, stronger effect = lower value.
Where [17] appears, read: H69AR cells, compound alone cytotoxicity.

The record followed here is PubChem BioAssay.

Each structure is given as a SMILES string. Records with an inconclusive call do not appear. Activity calls are given as the source filed them.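 The calls were made as follows, unless noted: active = inhibition over a set limit, the all-compound mean plus 3 SD, in both replicate runs; inconclusive = over that limit in just one replicate run; inactive = at or under that limit in both runs.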

Regarding `COC(=O)c1ccccc1NC1c2ccccc2C(=O)N1c1cccnc1` (stereo not given), the viability was 95% in assay [1]; 95% (inactive) in [3]; 86.9% (inactive) in assay [4]; 84.7% (inactive) in assay [5]; 85.4% in [6] (setting [16]); 84.7% in assay [6] (setting [17]). The viability is 94.4% (inactive) in [12] and 89.8% (inactive) in [13]. Also, the Her2 level in [2] was 109% (inactive). Moreover, in assay [6] (H69AR cells + 2 uM doxorubicin), the differential viability (reversal) was -0.77% (inactive). Besides, the inhibition was 1.07% (inactive) in assay [7], 0.33% (inactive) in assay [8] and -1.07% (inactive) in [14]. For the same compound, the growth inhibition is -16.1% (inactive) in assay [9] and 3.47% (inactive) in assay [10]. In addition, in [11], the viability increase was -0.86% (inactive). Also, in assay [15], the RAM network inhibition was 4.8% (inactive).
For `O=C(NC1CCCC1)C1CCCN(S(=O)(=O)c2cccc3cccnc23)C1` (stereo not given), the viability is 102% in assay [1]; 102% (inactive) in [3]; 115% (inactive) in assay [4]; 98.8% (inactive) in assay [5]; 94.8% in [6] (setting [16]); 98.8% in assay [6] (setting [17]). For the same compound, the figures for the viability in assay [12] and in assay [13] were 100% (inactive) and 99.3% (inactive), respectively. Moreover, the Her2 level in [2] is 116% (inactive). For the same compound, the differential viability (reversal) in assay [6] (H69AR cells + 2 uM doxorubicin) is 3.92% (inactive). Besides, the inhibition in assay [7] is -5.07% (inactive); in assay [8] it was 4.33% (inactive); in assay [14], 0.7% (inactive). Besides, the growth inhibition in assay [9] is -9.46% (inactive); in assay [10] it was 1.54% (inactive). For the same compound, the viability increase in assay [11] was -1.04% (inactive). For the same compound, the RAM network inhibition in assay [15] was 5.53% (inactive).
`COc1cc(NC(=O)C2CCCN2S(=O)(=O)c2cccc3cccnc23)cc(OC)c1OC` (stereo not given): the viability is 72% in assay [1]; 72% (inactive) in assay [3]; 87.6% (inactive) in assay [4]; 82.2% (inactive) in [5]; 88.3% in [6] (setting [16]); 82.2% in assay [6] (setting [17]). The viability in [12] and in assay [13] was 79.4% (inactive) each time. Also, the Her2 level in assay [2] was 81% (inactive). For the same compound, in assay [6] (H69AR cells + 2 uM doxorubicin), the differential viability (reversal) was -6.16% (inactive). In addition, the inhibition was -1.67% (inactive) in assay [7], 1.5% (inactive) in assay [8] and 0.905% (inactive) in assay [14]. Also, the growth inhibition was 0.6% (inactive) in [9] and -10.7% (inactive) in [10]. Further, in assay [11], the viability increase was -5.34% (inactive). Besides, the RAM network inhibition in assay [15] was 2.32% (inactive).
With `CCN1CCCC1CNC(=O)c1cc2c(=O)n(C)c3ccccc3c2n1C` (stereo not given), the viability in assay [1] was 87%; in assay [3] it was 87% (inactive); in assay [4], 74.7% (inactive); in assay [5], 87.8% (inactive); in assay [6] (setting [16]), 80.8%; in assay [6] (setting [17]), 87.8%. Further, the results for the viability in assay [12] and in [13] were 67.5% (inactive) and 66.2% (inactive), respectively. Moreover, in assay [2], the Her2 level is 86.5% (inactive). For the same compound, the differential viability (reversal) in assay [6] (H69AR cells + 2 uM doxorubicin) was 7.05% (inactive). The inhibition in [7] is -0.4% (inactive); in assay [8], 15.9% (inactive); in assay [14], 1.1% (inactive). Further, the growth inhibition in assay [9] is -1.93% (inactive); in [10], -3.33% (inactive). The viability increase in assay [11] was -5.23% (inactive). Moreover, the RAM network inhibition in assay [15] was 2% (inactive).
On to `COc1ccc(S(=O)(=O)N2CCC(C(=O)Nc3c(F)cccc3F)CC2)cc1`, for which the viability in [1] is 88.5%; in assay [3], 88.5% (inactive); in [4], 96.5% (inactive); in assay [5], 97.6% (inactive); in assay [6] (setting [16]), 96.8%; in assay [6] (setting [17]), 97.6%. Further, the viability in assay [12] is 99.6% (inactive); in [13] it was 101% (inactive). The Her2 level in assay [2] was 111% (inactive). In addition, in [6] (H69AR cells + 2 uM doxorubicin), the differential viability (reversal) was 0.885% (inactive). The inhibition was 0.93% (inactive) in assay [7], -4.17% (inactive) in [8] and 3.77% (inactive) in assay [14]. In addition, the growth inhibition in [9] is -11.9% (inactive); in [10], -14.8% (inactive). For the same compound, the viability increase in assay [11] was -2.23% (inactive). Also, the RAM network inhibition in assay [15] is 3.07% (inactive).

By viability is commonly meant a read-out of living cells in per cent, often relative to untreated cells. A word on the inhibition: it is the relative decrease from the control value, in per cent.
